HIF activator = HIF pathway transcriptional activation; U2OS HRE-luciferase reporter, luminescence; normalized: DMSO 0%, desferrioxamine 100%; activation, % at 7.5 µM (by protocol); 0.32% of 300,000 active; AID 1910;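 active = mean activation of at least 10% of the iron chelator positive control signal, with at least half of replicates also reaching 10%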
LANA-H2A inh = blocks KSHV LANA binding to histone H2A/H2B | cell-free LANA-H2A/H2B peptide, fluorescence polarization | inhibition, % (no concentration beside the values) | 0.6% of 320,000 active | AID 2629; in the data active = inhibition mostly above about 10%, no sharp cut-off; inactive = mostly below about 6.7%
Target sequence (Q9QR71 whole entry, looked up): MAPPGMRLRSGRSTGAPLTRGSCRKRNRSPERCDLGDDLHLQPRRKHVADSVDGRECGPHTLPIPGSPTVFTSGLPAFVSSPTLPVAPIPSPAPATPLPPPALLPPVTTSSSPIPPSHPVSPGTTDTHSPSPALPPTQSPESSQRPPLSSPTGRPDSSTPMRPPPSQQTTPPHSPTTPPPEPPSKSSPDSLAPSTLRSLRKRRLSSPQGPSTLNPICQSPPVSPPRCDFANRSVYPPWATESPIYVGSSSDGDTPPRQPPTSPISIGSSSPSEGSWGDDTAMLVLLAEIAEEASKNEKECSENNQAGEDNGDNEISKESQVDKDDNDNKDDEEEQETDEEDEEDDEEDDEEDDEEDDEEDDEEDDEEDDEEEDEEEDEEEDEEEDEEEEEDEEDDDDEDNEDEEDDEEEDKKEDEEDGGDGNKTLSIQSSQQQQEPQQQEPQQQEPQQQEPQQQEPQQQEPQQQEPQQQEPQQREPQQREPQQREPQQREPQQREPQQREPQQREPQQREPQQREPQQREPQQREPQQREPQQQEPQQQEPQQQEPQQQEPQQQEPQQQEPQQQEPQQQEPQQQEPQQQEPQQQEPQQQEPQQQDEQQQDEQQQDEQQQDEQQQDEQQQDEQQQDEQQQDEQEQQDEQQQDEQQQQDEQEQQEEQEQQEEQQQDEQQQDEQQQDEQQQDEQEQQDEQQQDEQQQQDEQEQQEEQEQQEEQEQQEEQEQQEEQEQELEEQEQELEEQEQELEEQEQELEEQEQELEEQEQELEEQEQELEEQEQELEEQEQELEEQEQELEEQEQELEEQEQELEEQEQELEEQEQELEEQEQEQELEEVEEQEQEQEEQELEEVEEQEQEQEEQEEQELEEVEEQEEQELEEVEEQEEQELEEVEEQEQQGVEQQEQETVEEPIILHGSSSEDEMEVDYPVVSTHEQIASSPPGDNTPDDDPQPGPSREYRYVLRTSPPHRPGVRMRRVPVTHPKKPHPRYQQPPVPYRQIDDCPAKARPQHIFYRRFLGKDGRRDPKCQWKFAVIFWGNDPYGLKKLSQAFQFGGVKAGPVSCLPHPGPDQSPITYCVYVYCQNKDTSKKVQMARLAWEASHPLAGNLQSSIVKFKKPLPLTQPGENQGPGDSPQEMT
HDAC3 inhib = inhibitors of human histone deacetylase 3. O15379. recombinant HDAC3, fluorogenic peptide/trypsin coupled, fluorescence. inhibition, % at 8.3 µM. 0.15% of 320,000 active. AID 2718; in the data active = inhibition above about 26%, passing the limit was not always enough
CR mimetic SO = lowers age-related superoxide in aged yeast cells. 0.18% of 330,000 active. AID 2690. S. cerevisiae aged cells, superoxide DHE fluorescence; hits give low values. superoxide response (% of plate mean), % at 10 µM;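 active = superoxide response under a set limit, about three screen SD below normal, cut at about 65% in these data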;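 note: yeast aged for seven days with compound at 30 °C before DHE staining; 100% = average MFI of all compound-treated wells on the plate with controls excluded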
Starred values were filed as active, the others as inactive. An excerpt weighted towards active compounds, which were near 1.2% of everything screened.

`CC1=C(C)CS(=O)N(S(=O)(=O)c2ccccc2)C1` (stereo unspecified) gave HIF activator 0, LANA-H2A inh 14*, HDAC3 inhib 2 and CR mimetic SO 88.
For CCCCCCCCNc1ccccc1S(=O)(=O)NCc1ccccc1 the results were CR mimetic SO 102.
`Cc1ccc(-n2nnc3c(=O)n(CC(=O)N4CCCC4)cnc32)cc1` gave HIF activator 0, LANA-H2A inh 10*, HDAC3 inhib 1 and CR mimetic SO 90.
`COC(CN(C(=O)CCl)C(C(=O)NC1CCCCC1)c1ccccc1C)OC` (stereo unspecified) gave HIF activator -1, LANA-H2A inh -2, HDAC3 inhib 3 and CR mimetic SO 100.
`Fc1ccccc1N1CCN(C(c2ccccn2)c2nnnn2C2CCCCC2)CC1` (stereo unspecified) gave HIF activator 0, LANA-H2A inh 12*, HDAC3 inhib -4 and CR mimetic SO 97.
`CCOc1cc(/C=C2\CCCc3c2nc2ccccc2c3C(=O)O)ccc1OC` gave HIF activator 0, LANA-H2A inh 85*, HDAC3 inhib 4 and CR mimetic SO 85.
For O=C(CSC1=NS(=O)(=O)c2ccccc2N1)NCc1ccc(F)cc1 the results were HIF activator 0, LANA-H2A inh 4, HDAC3 inhib -1 and CR mimetic SO 96.
Screening O=C(Nc1cccc([N+](=O)[O-])c1)c1ccn[nH]1 returned HIF activator 2, LANA-H2A inh 2, HDAC3 inhib 0 and CR mimetic SO 87.
`CN(CC(=O)N1CCOCC1)S(=O)(=O)c1ccc2ccccc2c1` gave HIF activator -1, LANA-H2A inh -2, HDAC3 inhib -1 and CR mimetic SO 105.
O=C(N/N=C\c1ccc(Cl)s1)c1ccc(Cn2cccn2)o1 was read as HIF activator 2, LANA-H2A inh 6, HDAC3 inhib -3 and CR mimetic SO 95.
`O=C(CN(C(=O)CCC(=O)Nc1nccs1)c1ccccc1F)NCc1ccc(F)cc1` gave HIF activator 0, LANA-H2A inh -3, HDAC3 inhib -2 and CR mimetic SO 86.
CN(C)CCOCCOc1ccc(Cl)cc1Br was read as HIF activator 0, LANA-H2A inh 12*, HDAC3 inhib 4 and CR mimetic SO 116.
`NC(=O)COc1ccc(C2c3c(oc4ccccc4c3=O)C(=O)N2CC2CCCO2)cc1` (stereo unspecified) gave HIF activator 0, LANA-H2A inh 197*, HDAC3 inhib -1 and CR mimetic SO 90.
Screening CCOC(=O)COc1c(Cl)cc(/C=C2\N=C(C)OC2=O)cc1OC returned HIF activator -1, LANA-H2A inh 2, HDAC3 inhib 66* and CR mimetic SO 107.
Screening COc1ccc(C(=O)/C=C/C(=O)N(CC(=O)NC2CCCCC2)Cc2ccccc2)c(O)c1 returned HIF activator -8.
Screening Cc1ccc2cc(C#N)c(NCCNC(=O)C3CCC3)nc2c1C returned HIF activator -1, LANA-H2A inh 53*, HDAC3 inhib -46 and CR mimetic SO 97.
CC(=O)c1cccc(NC(=O)CN2CCc3cc4c(cc3C2C)OCCCO4)c1 (stereo unspecified) was read as HIF activator 0, LANA-H2A inh -3, HDAC3 inhib 3 and CR mimetic SO 88.
`Cc1cccc(N2N=C(C(=O)N3Cc4ccccc4CC3C(N)=O)CCC2=O)c1` (stereo unspecified) gave LANA-H2A inh 2, HDAC3 inhib 0 and CR mimetic SO 115.
`CC(=O)Oc1cccc(/C=C2\Sc3ccccc3C2=O)c1` gave HIF activator 0, LANA-H2A inh 14*, HDAC3 inhib 4 and CR mimetic SO 97.
Cc1ccn2c(Nc3ccc4c(c3)OCO4)c(-c3ccccn3)nc2c1 was read as HIF activator 3, LANA-H2A inh 5, HDAC3 inhib 9 and CR mimetic SO 82.
COc1ccccc1OCCC(=O)OCC(=O)Nc1cc(S(=O)(=O)N2CCOCC2)ccc1Cl was read as HIF activator -1, LANA-H2A inh 1, HDAC3 inhib 0 and CR mimetic SO 100.
Screening CC(=NCCc1c(C)[nH]c2ccc(OC(F)(F)F)cc12)C1=C(O)CC(c2ccccc2)CC1=O (stereo unspecified) returned HIF activator 1, LANA-H2A inh -2, HDAC3 inhib 9 and CR mimetic SO 65*.
`Oc1ccccc1N=Nc1ccccc1O` gave HIF activator 202*.
CC(C)CC(=O)c1c[nH]c(C(=O)N2CCN(Cc3ccccc3)CC2)c1 was read as HIF activator -1, LANA-H2A inh active, HDAC3 inhib 1 and CR mimetic SO 113.
For CCN(CC(=O)Nc1ccc(NC(C)=O)cc1)C(=O)c1cccnc1Sc1ccc(C)c(C)c1 the results were HIF activator 2, LANA-H2A inh 7, HDAC3 inhib 1 and CR mimetic SO 104.
CCC1CCCCN1CCCNC(=O)CCC(=O)N1CCOc2ccccc21 (stereo unspecified) was read as HIF activator 0, LANA-H2A inh -2, HDAC3 inhib 0 and CR mimetic SO 102.
`CS(=O)(=O)c1ccc(Cl)c(NC(=O)CCN2C(=O)NC3(CCCC3)C2=O)c1` gave LANA-H2A inh -5, HDAC3 inhib -6 and CR mimetic SO 82.
Screening Cc1nn(C2CCS(=O)(=O)C2)c(C)c1CN(C)C(=O)c1ccc(S(=O)(=O)N(C)C)cc1 (stereo unspecified) returned LANA-H2A inh 1, HDAC3 inhib -7 and CR mimetic SO 97.
For Nc1ccc(S(N)(=O)=O)cc1 the results were HIF activator 0, LANA-H2A inh 0, HDAC3 inhib 0 and CR mimetic SO 97.
For COC(=O)c1ccc(OC(=O)c2cccs2)cc1 the results were HIF activator 0, LANA-H2A inh 0, HDAC3 inhib 63* and CR mimetic SO 91.
Screening C/C(=N\N1CCN(c2ccc(Cl)cc2)CC1)c1cccc([N+](=O)[O-])c1 returned HIF activator 0, LANA-H2A inh -7, HDAC3 inhib 3 and CR mimetic SO 98.
CC(NCC(=O)Nc1ccccc1C(=O)NC1CC1)c1ccc(S(N)(=O)=O)cc1 (stereo unspecified) was read as LANA-H2A inh active, HDAC3 inhib -1 and CR mimetic SO 102.
For Cc1ccc(-c2nc3ccccc3c(C(=O)NCc3cccs3)c2C)cc1 the results were HIF activator 0, LANA-H2A inh -1, HDAC3 inhib 5 and CR mimetic SO 103.
For COc1ccc2ccccc2c1C(=O)/C=C\c1ccoc1 the results were HIF activator -1, LANA-H2A inh -6, HDAC3 inhib -4 and CR mimetic SO 87.
`CCCC(=O)NC(c1ccc(OC)cc1)c1ccc2cccnc2c1O` (stereo unspecified) gave HIF activator 74*, LANA-H2A inh 1, HDAC3 inhib 3 and CR mimetic SO 102.
Screening CCCSc1nc(N)c2c3c(sc2n1)CN(C)CC3 returned HIF activator 0, LANA-H2A inh -5, HDAC3 inhib -18 and CR mimetic SO 90.
Screening O=S(Cc1ccc(Cl)cc1)CC(O)COCc1ccc(Cl)cc1 (stereo unspecified) returned HIF activator 0, LANA-H2A inh 19*, HDAC3 inhib 1 and CR mimetic SO 97.
